The panel holds about 83,000 compounds, 20% with a hit somewhere; the sample as a whole holds those more often.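 Treatment: one concentration, 48 hours, 96-well format. Scoring: percent growth, with anything below 10 considered active.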 Values without a mark were called inactive. The source made the active and inactive calls.

The results in this text go back to PubChem BioAssay (NCI).

Assay in all cases: NCI-60 one-dose screen, 48 h (100 = growth as untreated, 0 = no growth, -100 = all killed)
One assay relates to NCI-H23 lung. The note with it: 10 µM unless noted.
The subject of the next assay is NCI-H226 lung. The note with it: 10 µM unless noted.
The test system of the next assay is NCI-H322M lung. To be noted: 10 µM unless noted.
The next assay deals with HOP-62 NSCLC. The note with it: 10 µM unless noted.
The subject of another assay is NCI-H460 lung. To be noted: 10 µM unless noted.
Another assay has as its system HOP-92 NSCLC. To be noted: 10 µM unless noted.
The test system of another assay is NCI-H522 lung. To be noted: 10 µM unless noted.
The next assay has as its system A549/ATCC NSCLC. To be noted: 10 µM unless noted.
In a further assay the test system is 786-0 renal. To be noted: 10 µM unless noted.
In a further assay the test system is COLO 205 colon. To be noted: 10 µM unless noted.
For the next assay, the system named is DU-145 prostate. The note with it: 10 µM unless noted.
In a further assay the test system is K-562 leukemia. To be noted: 10 µM unless noted.
A further assay has as its system MALME-3M melanoma. To be noted: 10 µM unless noted.
In the next assay the test system is MDA-MB-231 breast. To be noted: 10 µM unless noted.
For another assay, the system named is RXF 393 renal. The note with it: 10 µM unless noted.
A further assay relates to SF-268 CNS. The note with it: 10 µM unless noted.
In another assay the test system is SF-295 CNS. The note with it: 10 µM unless noted.
For another assay, the system named is SF-539 CNS. To be noted: 10 µM unless noted.
Another assay concerns UACC-257 melanoma. The note with it: 10 µM.
The test system of another assay is M14 melanoma. To be noted: 10 µM unless noted.

For the compound `Cc1cc(=O)n2nc(-c3cn(C)c4ccc(Cl)cc34)sc2n1`, the growth in the assay on NCI-H23 lung was 92.1%; with NCI-H226 lung it was 67.3%; in the assay with NCI-H322M lung it was 97.2%; with HOP-62 NSCLC it was 85.7%; in the assay with NCI-H460 lung it was 78.6%; in the assay with HOP-92 NSCLC it was 80.1%. Besides, the growth with NCI-H522 lung is 89.2%; with A549/ATCC NSCLC it was 96.7%; with 786-0 renal it was 102%; in the assay on COLO 205 colon, 93.7%; with DU-145 prostate, 90.1%; in the assay with K-562 leukemia, 99.2%. Besides, the growth was 93% in the assay with MALME-3M melanoma; 82.3% with MDA-MB-231 breast; 59.5% in the assay on RXF 393 renal; 87% with SF-268 CNS; 105% in the assay on SF-295 CNS; 83% with SF-539 CNS. The results for the growth with UACC-257 melanoma and in the assay with M14 melanoma were 97% and 92%, respectively.

In the case of `c1ccc(-c2c(-c3ccccc3)[n+](Cc3ccc4ccccc4c3)c(-c3ccccc3)n2Cc2ccc3ccccc3c2)cc1`, the growth is -81% (active) in the assay with NCI-H23 lung; -66.8% (active) in the assay on NCI-H226 lung; -97% (active) in the assay with NCI-H322M lung; -66.9% (active) with HOP-62 NSCLC; -75.6% (active) in the assay with NCI-H460 lung; -89.8% (active) in the assay with HOP-92 NSCLC. For the same compound, the growth in the assay with NCI-H522 lung was -76.2% (active); in the assay with A549/ATCC NSCLC, -74.3% (active); in the assay on 786-0 renal, -76.9% (active); in the assay on COLO 205 colon it was -57.8% (active); in the assay on DU-145 prostate it was -92.6% (active); in the assay with K-562 leukemia, -30.9% (active). The growth with MALME-3M melanoma was -82.5% (active); in the assay on MDA-MB-231 breast it was -85.6% (active); in the assay with RXF 393 renal it was -91.9% (active); in the assay with SF-268 CNS, -73.5% (active); in the assay with SF-295 CNS, -91.3% (active); in the assay on SF-539 CNS, -90% (active). The growth with UACC-257 melanoma was -56.6% (active); with M14 melanoma it was -72% (active).

With `O=C1[C@@H]2Cc3c([nH]c4ccccc34)[C@H](c3c(Cl)cccc3Cl)N2C(=O)CN1C1CCN(Cc2ccccc2)CC1`, the growth is 41.7% in the assay on NCI-H23 lung; 74.9% in the assay on NCI-H226 lung; 77.7% in the assay on NCI-H322M lung; 81.3% in the assay on HOP-62 NSCLC; 9.15% (active) in the assay on NCI-H460 lung; 42.8% in the assay on HOP-92 NSCLC. Further, the growth is 63.5% with NCI-H522 lung; 12.7% with A549/ATCC NSCLC; -26.6% (active) with 786-0 renal; 75% with COLO 205 colon; 31.6% in the assay on DU-145 prostate; -8.4% (active) in the assay with K-562 leukemia. The growth in the assay with MALME-3M melanoma was 44.9%; in the assay with MDA-MB-231 breast it was 55.4%; in the assay on RXF 393 renal it was 55.9%; in the assay with SF-268 CNS, 52.5%; in the assay with SF-295 CNS, -79.4% (active); with SF-539 CNS, 70.3%. The growth is 46.4% in the assay with UACC-257 melanoma and 23.3% in the assay on M14 melanoma.

On to `COc1ccc(NC(=O)[C@H](C)N)cc1C(=O)Nc1cccc(-c2cc(=O)c3c(OC)c(OC)c(OC)cc3o2)c1`, for which the growth was 64.4% with NCI-H23 lung; 67.2% in the assay with NCI-H226 lung; 67.7% in the assay on NCI-H322M lung; 67.3% in the assay with HOP-62 NSCLC; 52.4% in the assay on NCI-H460 lung; -4.58% (active) in the assay with HOP-92 NSCLC. The growth is 82% in the assay with NCI-H522 lung; 76.5% in the assay with A549/ATCC NSCLC; 63.5% with 786-0 renal; 69.6% with COLO 205 colon; 60.8% in the assay with DU-145 prostate; 52.6% with K-562 leukemia. The growth in the assay with MALME-3M melanoma is 86.5%; in the assay on MDA-MB-231 breast, 62.3%; in the assay with RXF 393 renal, 71.9%; in the assay with SF-268 CNS it was 66.6%; in the assay on SF-295 CNS, 64.6%; in the assay with SF-539 CNS it was 71.9%. For the same compound, the growth with UACC-257 melanoma was 109%; with M14 melanoma, 104%.

For `CCCC(=O)NC(c1cccnc1)c1ccc2c(C)ccnc2c1O` (stereo not given), the growth was 37.8% in the assay on NCI-H23 lung; 17.2% in the assay on NCI-H226 lung; 27.2% in the assay with NCI-H322M lung; 23.4% with HOP-62 NSCLC; 6.08% (active) in the assay with NCI-H460 lung; 47.2% in the assay on HOP-92 NSCLC. For the same compound, the growth with NCI-H522 lung is 0.954% (active); in the assay with A549/ATCC NSCLC it was 16%; in the assay with 786-0 renal it was 26%; in the assay on COLO 205 colon, 9.55% (active); in the assay on DU-145 prostate, 30.1%; in the assay on K-562 leukemia it was 21.4%. For the same compound, the growth was 21.2% in the assay with MALME-3M melanoma; 32.9% with MDA-MB-231 breast; 20.4% with RXF 393 renal; 21.9% with SF-268 CNS; 17.8% in the assay on SF-295 CNS; 14.6% with SF-539 CNS. In addition, the growth in the assay on UACC-257 melanoma was 5.9% (active); with M14 melanoma, 9.45% (active).

With `Oc1ccccc1-c1nnc(SCc2ccc(O)c3ncccc23)n1-c1ccccc1`, the growth in the assay with NCI-H23 lung was 17.4%; in the assay on NCI-H226 lung, 9% (active); with NCI-H322M lung it was 21.9%; with HOP-62 NSCLC, 13.6%; in the assay with NCI-H460 lung, 3.98% (active); with HOP-92 NSCLC, -4.85% (active). The growth is -6.01% (active) with NCI-H522 lung; 9.34% (active) in the assay on A549/ATCC NSCLC; 20.1% with 786-0 renal; 34.5% with COLO 205 colon; 22.9% in the assay on DU-145 prostate; 10.8% in the assay with K-562 leukemia. Further, the growth in the assay on MALME-3M melanoma is 0.0457% (active); in the assay on MDA-MB-231 breast, 28.2%; in the assay with RXF 393 renal, -9.85% (active); with SF-268 CNS, 14.9%; with SF-295 CNS it was 1.17% (active); in the assay on SF-539 CNS, 7.96% (active). In addition, the growth with UACC-257 melanoma is 1.58% (active); with M14 melanoma it was -28.3% (active).

As to `Nc1n[nH]c2cccc(C#Cc3cccc(NC(=O)c4cccc(OC(F)(F)F)c4)c3)c12`, the growth with NCI-H23 lung was 35.1%; in the assay with NCI-H226 lung, 46.8%; in the assay with NCI-H322M lung, 77.3%; with HOP-62 NSCLC it was 59.4%; in the assay with NCI-H460 lung, 58.1%; in the assay on HOP-92 NSCLC, -9.3% (active). Besides, the growth is 49.2% in the assay with NCI-H522 lung; 71.4% in the assay on A549/ATCC NSCLC; 65.3% in the assay with 786-0 renal; 49% in the assay on COLO 205 colon; 71.4% in the assay on DU-145 prostate; 7.22% (active) in the assay on K-562 leukemia. Besides, the growth was 2.17% (active) in the assay on MALME-3M melanoma; 17.7% in the assay with MDA-MB-231 breast; 24.2% in the assay on RXF 393 renal; 50.9% in the assay on SF-268 CNS; 73.8% in the assay with SF-295 CNS; 6.63% (active) in the assay on SF-539 CNS. The figures for the growth in the assay with UACC-257 melanoma and with M14 melanoma were 63.1% and 31%, respectively.

As to `CCOC(=O)C1=C(C)Nc2nnc(Nc3ccccc3)n2C1c1ccccc1` (stereo not given), the growth is 72.4% in the assay on NCI-H23 lung; 86.7% in the assay with NCI-H226 lung; 91.2% in the assay with NCI-H322M lung; 81.8% in the assay on HOP-62 NSCLC; -28.3% (active) in the assay with NCI-H460 lung; 82.4% in the assay on HOP-92 NSCLC. The growth in the assay with NCI-H522 lung is 79.2%; in the assay on A549/ATCC NSCLC it was 48.9%; with 786-0 renal, 75.5%; in the assay with COLO 205 colon, 88.9%; in the assay with DU-145 prostate it was 81.6%; in the assay on K-562 leukemia, 57%. In addition, the growth was 75.3% in the assay on MALME-3M melanoma; 65.7% in the assay on MDA-MB-231 breast; 80% in the assay on RXF 393 renal; 81.9% in the assay on SF-268 CNS; 96.6% with SF-295 CNS; -3.55% (active) in the assay with SF-539 CNS. For the same compound, the growth is 97% in the assay with UACC-257 melanoma and 100% in the assay on M14 melanoma.
